# Reference: PubChem BioAssay (Tox21)
# A number with no mark means an inactive call. Inconclusive results are not listed. Activity calls are given as the source filed them. Calls follow the shape of the full dose curve.
# Assay: G protein-coupled receptor (GPCR) small molecule agonists, calcium flux assay: HEK293 wild type cell line counter screen (AID 1920065)
# Conditions: HEK293 WT calcium flux, fluorescence, agonist mode; series mostly up to 57.6 µM; activation: at the top concentration
# Procedure, shortened: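 Following 18 h incubation at 37 C/5% CO2, plates got calcium dye for 1 h; compounds, ATP or DMSO were then pinned in and fluorescence followed kinetically (480/540 nm).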
# % is scaled to controls: 0 for no effect and ±100 for the full control effect.
row,SMILES,activation
1,CCC(C)c1cc([N+](=O)[O-])cc([N+](=O)[O-])c1OC(=O)C=C(C)C (stereo not drawn),0.759%
2,O=c1[nH]c2ccccc2n1CCCN1CCC(n2c(=O)[nH]c3cc(Cl)ccc32)CC1,-0.655% [at 26.5 µM]
3,CCCN(CCC)CCc1c[nH]c2ccccc12,-0.521%
4,CCOC(=O)C(SP(=S)(OC)OC)c1ccccc1 (stereo not drawn),-1.88%
5,CCOP(=S)(OCC)SCS(=O)(=O)C(C)(C)C,0.161%
6,O=NN(CCO)CCO,0.726%
7,c1coc(-c2nc3ccccc3[nH]2)c1,-0.138%
8,CC1CCC(C(C)C)C(OC(=O)c2ccccc2N)C1 (stereo not drawn),-0.762%
9,Cc1ccn2nc(S(=O)(=O)Nc3c(F)cccc3F)nc2n1,-0.259%
10,CCOP(=S)(Oc1cnc(C(C)(C)C)nc1)OC(C)C (stereo not drawn),-0.17%
11,O=C1c2ccccc2C(=O)c2ccccc21,0.614% [at 11.8 µM]
12,CCCCN(N=O)C(=N)N[N+](=O)[O-],0.0506%
13,IC(I)=C(I)I,6.83%
14,CON(C)C(=O)Nc1ccc(Br)c(Cl)c1,-1.43%
15,C=CC(=O)OCC(COC(=O)C=C)(COC(=O)C=C)COC(=O)C=C,-0.638%
16,CCNC(=O)NC(=O)/C(C#N)=N/OC,-2.14%
17,CCOc1nc(C(Cl)(Cl)Cl)ns1,0.806%

row,SMILES,activation
1,CC(=O)[O-].CC(=O)[O-].[Hg+2],17%
2,COc1cccc2c1C(=O)c1c(O)c3c(c(O)c1C2=O)C[C@@](O)(C(=O)CO)CC3OC1CC(N2CCOC(OC)C2)C(O)C(C)O1 (stereo partly drawn),9.09% [at 26.5 µM]
3,CCCCOC(=O)c1ccccc1N,-0.737%
4,Nc1cc(Cl)ccc1Cl,-2.09%
5,CCCN1CCC[C@@H]2Cc3nc(N)ncc3C[C@H]21,0.0559% [at 26.5 µM]
6,CNC(=O)Oc1cccc(C(C)C)c1,-1.94%
7,CC(=O)OC(c1ccccc1)C(Cl)(Cl)Cl (stereo not drawn),-0.0113%
8,CC(C)C(Nc1ccc(C(F)(F)F)cc1Cl)C(=O)OC(C#N)c1cccc(Oc2ccccc2)c1 (stereo not drawn),-0.098%
9,C[CH2][Hg][N]1C(=O)C2C(C1=O)C1(Cl)C(Cl)=C(Cl)C2(Cl)C1(Cl)Cl (stereo not drawn),-0.0279% [at 11.8 µM]
10,CCCCCCCCc1ccc(O)cc1,2.56%
11,Oc1ccc2[nH]cc(CCCCN3CC=C(c4ccccc4)CC3)c2c1,0.577% [at 26.5 µM]
12,CC(=O)[O-].CC(=O)[O-].O.O.[Cd+2],9.92%
13,NC(=O)CI,-0.435%
14,CCN(CC)c1nc(C)cc(OP(=S)(OC)OC)n1,-1.62%
15,COC(=O)C(C)N(C(=O)Cc1ccccc1)c1c(C)cccc1C (stereo not drawn),-0.155%
16,CCCSP(=O)(OCC)SCCC,-1.88%
17,OCCBr,-0.642%

# Assay: p53 small molecule agonists, cell-based qHTS assay with human liver microsomes (AID 1963577); also: potency is read from the fitted curve at half-maximal effect;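 as to activation: p53 response element beta-lactamase reporter cells with liver microsomes plus NADPH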
# Conditions: HCT-116 p53RE-bla with human liver microsomes, ratio, 16 h; series mostly up to 66 µM; activation: at the top concentration
# Procedure, shortened: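 Steps: plate p53RE-bla cells, incubate 5 h at 37 C; add compound in DMSO; add microsomes (0.5 mg/mL final) and NADPH (0.5 mg/mL final); incubate 16 h at 37 C; add LiveBLAzer, 2 h RT; read fluorescence.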
SMILES,activation,Potency
CCC(C)c1cc([N+](=O)[O-])cc([N+](=O)[O-])c1OC(=O)C=C(C)C (stereo not drawn),-5.79%,–
CCCN(CCC)CCc1c[nH]c2ccccc12,-3.3%,–
CCOP(=S)(OCC)SCS(=O)(=O)C(C)(C)C,–,1.82 µM (active)
O=NN(CCO)CCO,-0.159%,–
c1coc(-c2nc3ccccc3[nH]2)c1,0.727%,–
CC1CCC(C(C)C)C(OC(=O)c2ccccc2N)C1 (stereo not drawn),3.05%,–
O=[N+]([O-])c1ccc(Cl)c(Cl)c1Cl,-0.167%,–
O=C1c2ccccc2C(=O)c2ccccc21,1.15% [at 13.5 µM],–
C[C@H](N)[C@H](O)c1ccc(O)c(O)c1,-0.284% [at 30.3 µM],–
CCCCN(N=O)C(=N)N[N+](=O)[O-],2.51%,–
IC(I)=C(I)I,-7.72%,–
C=CC(=O)OCC(COC(=O)C=C)(COC(=O)C=C)COC(=O)C=C,-9.33%,–
COc1cccc2c1C(=O)c1c(O)c3c(c(O)c1C2=O)C[C@@](O)(C(=O)CO)CC3OC1CC(N2CCOC(OC)C2)C(O)C(C)O1 (stereo partly drawn),-22.4% [at 30.3 µM],–
Nc1cc(Cl)ccc1Cl,0.486%,–
CCCN1CCC[C@@H]2Cc3nc(N)ncc3C[C@H]21,3.18% [at 30.3 µM],–
CC(=O)OC(c1ccccc1)C(Cl)(Cl)Cl (stereo not drawn),-0.886%,–
CC(C)C(Nc1ccc(C(F)(F)F)cc1Cl)C(=O)OC(C#N)c1cccc(Oc2ccccc2)c1 (stereo not drawn),-4.44%,–
C[CH2][Hg][N]1C(=O)C2C(C1=O)C1(Cl)C(Cl)=C(Cl)C2(Cl)C1(Cl)Cl (stereo not drawn),-12.1% [at 13.5 µM],–
CCCCCCCCc1ccc(O)cc1,-4.22%,–
Oc1ccc2[nH]cc(CCCCN3CC=C(c4ccccc4)CC3)c2c1,-3.19% [at 30.3 µM],–
NC(=O)CI,-1.62%,–
CCN(CC)c1nc(C)cc(OP(=S)(OC)OC)n1,0.322%,–
COC(=O)C(C)N(C(=O)Cc1ccccc1)c1c(C)cccc1C (stereo not drawn),0.141%,–

# Assay: p53 small molecule agonists, cell-based qHTS assay with rat liver microsomes (AID 1963578); also: potency is read from the fitted curve at half-maximal effect
# Conditions: HCT-116 p53RE-bla, beta-lactamase ratio, 16 h; series mostly up to 66 µM; activation: at the top concentration
# Procedure, shortened: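 Metabolic activation is supplied by rat liver microsomes with NADPH (each 0.5 mg/mL final). p53RE-bla cells incubate with compound 16 h at 37 C; reporter activity is measured by LiveBLAzer fluorescence.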
SMILES,activation,Potency
CCC(C)c1cc([N+](=O)[O-])cc([N+](=O)[O-])c1OC(=O)C=C(C)C (stereo not drawn),5.36%,–
O=c1[nH]c2ccccc2n1CCCN1CCC(n2c(=O)[nH]c3cc(Cl)ccc32)CC1,-1.02% [at 30.3 µM],–
O=NN(CCO)CCO,-0.229%,–
c1coc(-c2nc3ccccc3[nH]2)c1,-0.348%,–
CC1CCC(C(C)C)C(OC(=O)c2ccccc2N)C1 (stereo not drawn),–,35.8 µM (active)
O=[N+]([O-])c1ccc(Cl)c(Cl)c1Cl,4.73%,–
O=C1c2ccccc2C(=O)c2ccccc21,-4.38% [at 13.6 µM],–
C[C@H](N)[C@H](O)c1ccc(O)c(O)c1,4.97% [at 30.3 µM],–
CCCCN(N=O)C(=N)N[N+](=O)[O-],13.2%,–
C=CC(=O)OCC(COC(=O)C=C)(COC(=O)C=C)COC(=O)C=C,7.98%,–
CCOc1nc(C(Cl)(Cl)Cl)ns1,-0.644%,–
O=CCCl,3.07%,–
COc1cccc2c1C(=O)c1c(O)c3c(c(O)c1C2=O)C[C@@](O)(C(=O)CO)CC3OC1CC(N2CCOC(OC)C2)C(O)C(C)O1 (stereo partly drawn),-6.89% [at 30.3 µM],–
Nc1cc(Cl)ccc1Cl,-1.2%,–
CCCN1CCC[C@@H]2Cc3nc(N)ncc3C[C@H]21,-0.178% [at 30.3 µM],–
CC(=O)OC(c1ccccc1)C(Cl)(Cl)Cl (stereo not drawn),-3.03%,–
CC(C)C(Nc1ccc(C(F)(F)F)cc1Cl)C(=O)OC(C#N)c1cccc(Oc2ccccc2)c1 (stereo not drawn),0.484%,–
C[CH2][Hg][N]1C(=O)C2C(C1=O)C1(Cl)C(Cl)=C(Cl)C2(Cl)C1(Cl)Cl (stereo not drawn),-6.79% [at 13.6 µM],–
Oc1ccc2[nH]cc(CCCCN3CC=C(c4ccccc4)CC3)c2c1,1.13% [at 30.3 µM],–
NC(=O)CI,-0.112%,–
COC(=O)C(C)N(C(=O)Cc1ccccc1)c1c(C)cccc1C (stereo not drawn),1.29%,–
